Consider 17 molecules from PubChem BioAssay AID720706 (Broad Institute, 2013).

The whole screen tested about 350,000 compounds, of which about 5,500 (1.6%) were called active.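 How the source made its calls: active means significant combined selectivity score with lowered wild-type GFP, culture density cut under 30%, mutant RFP and density less affected; inactive means any of these conditions unmet.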 This excerpt belongs to a sample that is enriched for actives.

The assay can be described thus: reduced GFP signal of wild-type E. coli, primary screen, bacterial rRNA inhibitor project, GFP/RFP fluorescence, OD600, single point (AID 720706). The note with it: E. coli WT GFP vs humanized-ribosome RFP mutants, 24 h; GFP signal change (wild-type ribosome): stronger effect = lower value, DMSO median 0, no signal -100; OD600 change: measured here: OD600 growth, DMSO median 0, no signal -100; RFP signal change: measured here: RFP humanized mutant strains, DMSO median 0, no signal -100, concentration not given here.
As for `O=[N+]([O-])c1cc2ccccc2nc1-c1ccccc1`, the GFP signal change (wild-type ribosome) is 11.2% (inactive), the OD600 change came to -0.7% and the RFP signal change was -0.455%.

Take `O=C(c1ccccc1)N1CC(=O)N2[C@@H](CO)[C@H](c3ccc(C#CCC4CCCC4)cc3)[C@@H]2C1`: the GFP signal change (wild-type ribosome) was -0.385% (inactive), the OD600 change turned out to be 4.12% and the RFP signal change was 15.8%.

Turning to `OC[C@@H]1[C@@H](c2ccccc2)C2(CN(Cc3cccc(F)c3)C2)N1CC1CCCC1`, the GFP signal change (wild-type ribosome) was -23.5% (inactive), the OD600 change was -64.7% and the RFP signal change came out at 20.6%.

On to `Cc1ccc(SC(C)C(=O)NCc2ccc(F)cc2)cc1` (stereo not given), for which the GFP signal change (wild-type ribosome) was 7.25% (inactive), the OD600 change is 3.19% and the RFP signal change is -0.85%.

As to `O=C(Cc1ccc(Br)cc1)NCCc1ccccc1`, the GFP signal change (wild-type ribosome) was -13.7% (inactive), the OD600 change is 6.7% and the RFP signal change is -2.35%.

As for `CC1CCN(c2c(NCc3ccc(C(=O)NCc4ccccc4)cc3)c(=O)c2=O)CC1`, the GFP signal change (wild-type ribosome) was -2.23% (inactive), the OD600 change is 0.92% and the RFP signal change is 2.65%.

For the molecule `CC(C)NC(=O)N(C)C[C@@H]1OCc2ccccc2-c2c(n(C)c3ccccc23)C(=O)N([C@@H](C)CO)C[C@H]1C`, the GFP signal change (wild-type ribosome) was 1.88% (inactive), the OD600 change is -5.55% and the RFP signal change was -8.97%.

In the case of `O=[N+]([O-])c1ccc(N2CCN(c3ccc(O)cc3)CC2)c(Cl)c1`, the GFP signal change (wild-type ribosome) is -7.92% (inactive), the OD600 change came to 0.78% and the RFP signal change is 1.58%.

Turning to `COc1ccc(CNS(=O)(=O)c2ccc(-c3cnc(C4CC4)o3)cc2)cc1`, the GFP signal change (wild-type ribosome) is -6.21% (inactive), the OD600 change was -8.89% and the RFP signal change is -0.493%.

As for `Cc1nn(-c2ccccc2)c(Cl)c1/C=C/C(=O)c1ccc(O)cc1`, the GFP signal change (wild-type ribosome) is -25.9% (active), the OD600 change is -19.6% and the RFP signal change is -0.656%.

With `CCOC(=O)C1(CCOc2ccccc2)CCN(Cc2ccc(C#CCCO)cc2)CC1`, the GFP signal change (wild-type ribosome) is 2.81% (inactive), the OD600 change is -4.44% and the RFP signal change was found to be -0.935%.

Consider `CCc1cccc(NC(=O)CCNS(=O)(=O)c2cccc3nonc23)c1`, for which the GFP signal change (wild-type ribosome) was -13.3% (inactive), the OD600 change was -12.7% and the RFP signal change was 18.6%.

With `COc1ccc(OC)c(-c2csc(NC(=O)COC(=O)C3CC3)n2)c1`, the GFP signal change (wild-type ribosome) is -18% (active), the OD600 change is -4.55% and the RFP signal change was 5.3%.

Turning to `O=C(C[C@H]1CC[C@@H](NC(=O)Cc2ccccn2)[C@H](CO)O1)NCCc1ccccc1`, the GFP signal change (wild-type ribosome) was -0.355% (inactive), the OD600 change is -12% and the RFP signal change is -1.51%.

Take `CCCNC(=O)N1CC2(C1)[C@H](c1ccccc1)[C@@H](CO)N2C(=O)C1CC1`: the GFP signal change (wild-type ribosome) is 2.01% (inactive), the OD600 change was determined as 4.92% and the RFP signal change is -0.981%.

`O=c1[nH]c(CSc2ccccc2)nc2c1oc1ccccc12`: the GFP signal change (wild-type ribosome) is 4.21% (inactive), the OD600 change stood at 3% and the RFP signal change is -8.61%.

With `COc1ccc(OC)c(CN2CCN(C(=O)CNC(=O)c3cc(C)cc(C)c3)CC2)c1`, the GFP signal change (wild-type ribosome) was 4.96% (inactive), the OD600 change is -6.51% and the RFP signal change was 0.577%.
